Experimental data published in the supplement of paper PMC10338343.
± gives the standard deviation.

System: MILI (PIWIL2) piRISC loaded with L1MC piRNA (26 nt)
Assay: pre-steady-state target cleavage rate (min^-1); guide: L1MC piRNA 5'p-UAACUAAAUACUAUGCAAGCUGUAGG; MIWI and MILI are mouse PIWI proteins and EfPiwi is from a freshwater sponge; tags in brackets are library labels; higher = faster piRNA-guided slicing of the target
Summary of the method: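 Reactions were run for 0–8 or 0–960 min at 33 °C in HEPES–potassium acetate buffer, combining 1 nM active affinity-purified piRISC with one synthetic guide, […] transcribed, DNA-blocked target RNA library and, in some cases, 500 nM GTSF1 partner protein. Sequencing of uncleaved targets followed, with normalisation to depth and to weakly complementary targets. Three trials were pooled, k3 was capped at 0.0001 min^-1, and the pre-steady-state cleavage rate was taken from a burst-and-steady-state fit.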

[1] = auxiliary factor: 500 nM mouse GTSF1
[2] = auxiliary factor: none (no GTSF1)
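Further: 1 nM active piRISC with 0.1 nM target library at 33 °C single turnover.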

Row | Sequence | pre-steady-state target cleavage rate [1] | pre-steady-state target cleavage rate [2]
1 | UCCUGGUACAGCUUGCAUAGUUUUAAGUUA | 0.0506 ± 0.014 | 0.00428 ± 0.0033
2 | UCCUGGAUCACGUUGCAUAGUAUUUAGUAA | 0.18 ± 0.024 | 0.00365 ± 0.0029
3 | UCCUGGAACAGCUUGCAUUGUAUAUAGUUA | 0.149 ± 0.017 | 0.00496 ± 0.0025
4 | UCCUGGAUCAGCAAGCAUAGUAUUUAGUAA | 0.196 ± 0.016 | 0.00292 ± 0.0028
5 | UCCUGGAUGUCCUUGCAUAGUAUUCUAGUUA | 0.1 ± 0.022 | 0.00384 ± 0.0034
6 | UCCUGGAUGUGCAUGCAUAGUAUAUAGUUA | 0.19 ± 0.029 | 0.00367 ± 0.0031
7 | UCCUGGAUGUCCUUGGAUAGUUUUUAGUUA | 0.0144 ± 0.0045 | 0.00344 ± 0.0027
8 | UCCUGGAUGUCGAUGCAUAGUAUUUAGUUU [g2:g17:cont:t1U] | 0.09 ± 0.011 | 0.00618 ± 0.0021
9 | UCCUGGUUCAGCUUGCAUAGAAUUUAGUUA | 0.0374 ± 0.011 | 0.003 ± 0.0029
10 | UCCUGGAACAGCUAGCAUUGUAUUUAGUUA | 0.164 ± 0.013 | 0.0074 ± 0.0021
11 | UCCUGGAUGAGCUUGCUUUGUAUUUAGUUA | 0.0408 ± 0.01 | 0.00403 ± 0.0028
12 | UCCUGGUACAGCUUGCAUACUAUUUAGUUA | 0.104 ± 0.024 | 0.00577 ± 0.0035
13 | UCCUGGAUGUGCUUGCAUUGUAUUAAGUUA | 0.0663 ± 0.014 | 0.00354 ± 0.0033
14 | UCCUGGAUGUGCAUGGAUAGUAUUUAGUUA | 0.11 ± 0.013 | 0.0094 ± 0.0023
15 | UCCUGGUACAGCUUGCAUUGUAUAUAGUUA | 0.087 ± 0.018 | 0.00415 ± 0.0033
16 | UCCUGGAUGUGCUUGCUAUGUAUUUAGUUA | 0.00774 ± 0.0037 | 0.00498 ± 0.0024
17 | UCCUGGAACAGCUUGCAUAGAUAUUUAGUUA | 0.0184 ± 0.0071 | 0.00387 ± 0.0025
18 | UCCUGGAUGUCGAAGCAUAGUAUUUGGUUA | 0.0178 ± 0.0055 | 0.00505 ± 0.0019
19 | UCCUGGAUGUCGUUGCUUAGUUUUUAGUUA | 0.00856 ± 0.0044 | 0.00646 ± 0.0025
20 | UCCUGGAUCAGCUUGCUUAGUAUAUAGUUA | 0.234 ± 0.014 | 0.00803 ± 0.0031
